Screening results (PubChem BioAssay)
FLuc inh – inhibitors of firefly luciferase; P08659; purified firefly luciferase, luminescence, 8 min; Potency, µM (titrated, usually from 57.1 µM), for inactives: at the highest dose activity change, negative = inhibition, most hits filed as inhibitors; 2.2% of 72,000 active; AID 411; also: potency is read from the fitted curve at half-maximal effect; % is scaled to controls: 0 for no effect and ±100 for the full control effect; nearly all actives have a fitted effect of over 40% in size
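Titration-based qHTS; buffer 50 mM imidazole pH 7.2, 50 mM KCl, 7 mM MgCl2, 10 uM ATP, 0.01% Tween 20, 0.05% BSA; luciferase/luciferin detector mix added after compound; 8 min, ambient; luminescence.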
TSHR agonist – TSH receptor (human) agonism; AID 926; 0.48% of 73,000 active; Potency, µM (titrated, usually from 57.1 µM), inactives show top-dose activation, usual class: activators; P16473; HEK293-CNG-TSHR cells (CNG channel as cAMP sensor), membrane potential dye, cAMP; active = well fitted activation curve with a large enough effect in the main read-out, with a control signal flat, not every such curve was filed as active; inconclusive = small, poorly fitted or top-dose-only effect, or a change in a side signal; inactive = no such curve, though single readings can be large or run the other way; % of control where 0% means no effect;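 also: the control signal comes from parental cells without the receptor; potency is read from the fitted curve at half-maximal effect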
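HEK 293 cells stably expressing TSHR and a cAMP-gated CNG channel; parental CNG-only cells as counterscreen. Cells preloaded 60 min with membrane potential dye plus 100 uM RO 20-1724, then compound 30 min; fluorescence read at 590 nm.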
Bst PK mod – alters activity of Bacillus stearothermophilus pyruvate kinase | purified pyruvate kinase, luminescence ATP production; ribose 5-phosphate activator present at AC10 | Potency, µM | 1.2% of 51,000 active; in the data active = potency below about 11 µM; inconclusive = mostly about 12 µM to 25 µM;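 the screen sought inhibitors and activators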;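 also: potency is read from the fitted curve at half-maximal effect; scaled between full activation by ribose 5 phosphate and full inhibition by luteolin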
HEK293 cAMP cs – raises cAMP in parental HEK293 cells, TSHR agonist counter-screen; parental HEK293 CNG cAMP sensor, membrane potential fluorescence; AID 938; 2.5% of 73,000 active; Potency, µM (doses to about 57.1 µM), without a hit: at the highest dose activation, actives largely listed as activators; also: potency is read from the fitted curve at half-maximal effect; % of control where 0% means no effect; nearly all actives have a fitted effect of over 55% in size
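Parental HEK 293 cells stably expressing a modified CNG channel (no TSHR) report cAMP rise as membrane depolarization. Membrane potential dye with 100 uM RO 20-1724 was loaded for 60 min at room temperature, then compound added for 30 min; fluorescence read at 590 nm.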
Tau fil binding – binders of human tau filaments. Potency, µM (series often up to 57.1 µM), without a hit: top-dose activity change, negative = inhibition. P10636. 2% of 71,000 active. recombinant tau filaments, thioflavin S fluorescence, 15 h; filaments grown with octadecylsulfate alongside compound;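 also: potency is read from the fitted curve at half-maximal effect; % is scaled to controls: 0 for no effect and ±100 for the full control effect; actives lower thioflavin S fluorescence by blocking filaments or displacing dye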
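His-tagged recombinant human tau (exons 2, 3 and 10 included), 1 uM, was induced to fibrillize by 30 uM sodium octadecylsulfate with compound present. After 15 h at 37 C, thioflavine S fluorescence (ex 450, em 510 nm) was read.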
ERK AVP block – vasopressin-driven ERK pathway inhibition; HEK293-V1b, vasopressin-stimulated pERK AlphaScreen; Potency, µM (titrated, usually from 57.5 µM), for inactives: at the top dose activity, negative = inhibition, most hits filed as inhibitors; 0.99% of 72,000 active; AID 995; also: potency is read from the fitted curve at half-maximal effect; % is scaled to controls: 0 for no effect and ±100 for the full control effect; nearly all actives have a fitted effect of over 55% in size
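HEK293 cells stably expressing V1b receptor, preincubated 30 min at 37 °C with compound, then stimulated 5 min with 25 nM vasopressin. Phospho-ERK by AlphaScreen SureFire after 5 h RT; normalized to DMSO and vasopressin; AC50 by Hill fit.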
tau ThS displ – displaces Thioflavin S from human tau filaments; shares compounds with Tau fil binding; recombinant tau filaments, Thioflavin S fluorescence displacement; Potency, µM; 40% of 60 active; calls by dose curve
aSyn ThS displ – compounds binding human alpha-synuclein fibrils, displacing Thioflavin S; shares compounds with Tau fil binding; recombinant alpha-synuclein fibrils, ThS fluorescence displacement; Potency, µM; 40% of 60 active; calls by dose curve
Abeta ThS displ – amyloid beta fibril binding by ThS displacement; Abeta1-42 fibrillization, thioflavin S fluorescence, overnight 37 C; AID 956; shares compounds with Tau fil binding; Potency, µM; 50% of 60 active; calls by dose curve
Target sequence (P05067 whole entry, looked up): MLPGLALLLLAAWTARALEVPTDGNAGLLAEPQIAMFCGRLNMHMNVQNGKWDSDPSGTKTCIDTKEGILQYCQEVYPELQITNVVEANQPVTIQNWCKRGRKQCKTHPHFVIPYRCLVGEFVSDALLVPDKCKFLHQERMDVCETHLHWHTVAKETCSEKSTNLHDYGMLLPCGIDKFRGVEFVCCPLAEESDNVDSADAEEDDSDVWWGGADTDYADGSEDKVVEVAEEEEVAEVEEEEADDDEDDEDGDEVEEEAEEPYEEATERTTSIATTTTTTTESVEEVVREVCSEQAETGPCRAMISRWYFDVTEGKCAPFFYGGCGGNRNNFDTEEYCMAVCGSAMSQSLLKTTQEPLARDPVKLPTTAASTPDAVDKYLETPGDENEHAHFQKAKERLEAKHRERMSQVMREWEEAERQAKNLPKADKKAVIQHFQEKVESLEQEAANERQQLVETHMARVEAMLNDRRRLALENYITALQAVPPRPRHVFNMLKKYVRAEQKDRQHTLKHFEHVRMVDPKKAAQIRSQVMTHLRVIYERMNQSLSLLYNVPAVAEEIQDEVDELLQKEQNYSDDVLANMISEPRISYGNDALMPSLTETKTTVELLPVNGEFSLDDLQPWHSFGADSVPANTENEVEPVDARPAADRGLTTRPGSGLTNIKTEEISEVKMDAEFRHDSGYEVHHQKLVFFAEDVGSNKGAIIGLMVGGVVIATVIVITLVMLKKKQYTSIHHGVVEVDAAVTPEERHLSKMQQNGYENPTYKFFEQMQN
parental cAMP – TSHR-independent cAMP elevation, counter-screen; 150 tested, under 10 active; activity change, negative = inhibition, % at 32.9 µM; parental HEK293 CNG biosensor, cAMP membrane potential fluorescence; AID 953; shares compounds with TSHR agonist
* hit, by the source's call; i = inactive; ? = inconclusive; / = no result shown; [ ] = dose if it differs, or a comment. An excerpt weighted towards active compounds, which were near 7.2% of everything screened. Unless noted, calls follow the shape of the dose curve; as a rule, active = well fitted curve in the direction sought with a large enough effect; inconclusive = small, poorly fitted or top-dose-only effect, or another doubt; inactive = no such curve, though single readings can be large; an effect the other way counts as inactive or inconclusive.

SMILES	FLuc inh	TSHR agonist	Bst PK mod	HEK293 cAMP cs	Tau fil binding	ERK AVP block	tau ThS displ	aSyn ThS displ	Abeta ThS displ	others
COc1cc(N[C@@H](C)CCCN)c2ncccc2c1	5%[25.5 µM]	-20%[25.6 µM]	/	-5%[25.6 µM]	5µM*	16%[25.7 µM]	i	i	i
Cc1cc(SCNC(=O)c2ccccc2)ncn1	0%	4%	/	17%	-4%	27%	/	/	/	parental cAMP=-3[25.6 µM]
CCCS(=O)(=O)N1CCN(C(=O)c2ccc(-c3ccccc3)cc2)CC1	-9%	/	/	17%[11.4 µM]	6%[11.4 µM]	-9%	/	/	/	parental cAMP=17
c1ccc(-c2ccc(-c3ccc(C4=NCCN4)cc3)o2)cc1	-1%[11.4 µM]	5%[11.4 µM]	/	0%[11.4 µM]	-12%[11.4 µM]	24%[11.5 µM]	/	/	/
COC(=O)c1cc(C(=O)OC)cc(N2C(=O)CC(Sc3nc(C)cc(C)n3)C2=O)c1 (stereo not given)	0%	25µM*	i	0%	-10%	-21%	/	/	/	parental cAMP=-8
COc1ccc2c(c1)C(=NO)c1cc(OC)ccc1-2	-13%	-4%	i	-2%	4µM*	-28%	?	?	4.1µM*
Cc1nn(C)c(C)c1S(=O)(=O)N(CC(=O)Nc1nccs1)c1ccc(C(C)C)cc1	1%	7.9µM*	/	9%	111%	-28%	/	/	/	parental cAMP=-9
CC(C)N(Cc1nc(-c2ccccc2)no1)C(=O)COc1ccccc1	1%	/	/	14%	-11%	?	/	/	/
COc1ccc(Oc2ncc3nc(-c4cn(C)c5ccccc45)c(=O)n(C)c3n2)cc1	-3%[11.4 µM]	-7%	/	15%	2%	4%	/	/	/
N=C1C=CC(=C(c2ccc(N)cc2)c2ccc(N)cc2)C=C1	-15%[11.4 µM]	?	/	23%[11.4 µM]	1.3µM*	13µM*	1.6µM*	2.3µM*	0.51µM*
O[C@H](COc1ccccc1)CN1CCCCC1	0%[11.4 µM]	?	/	?	8%[11.4 µM]	0%[11.5 µM]	/	/	/
CN1[C@H](Cc2ccccc2)C=C[C@]1(C)C(=O)NCC1CC1	/	-1%	/	16%	-14%	21%	/	/	/
CS(=O)(=O)N1CCC2(CCCN(C(=O)Nc3cccc(F)c3)C2)CC1	1%[11.4 µM]	3%	/	15%	7%	-4%	/	/	/
N=c1c(C(=O)NCc2ccc(F)cc2)cc2c(=O)n3ccccc3nc2n1Cc1ccco1	4%	-42%	>57	0%	?	-2%	/	/	/	parental cAMP=-69[25.6 µM]
COCCn1c(=O)cnc2cnc(Oc3cccc(Cl)c3)nc21	1%[11.4 µM]	?	/	?	-4%	-7%	/	/	/
Cc1cccc(NC(=O)CSc2nnc(-c3ccccc3)n2N)c1C	3%	3%[11.4 µM]	>57	-13%	-2%	5%	/	/	/	parental cAMP=-2[25.6 µM]
N#C/C(=C\c1ccc(O)c(O)c1)C(=O)NCCc1ccccc1	0%	?	/	?	20%	?	/	/	/
O=C1C2C3CCCC3=C3CCCC3C2C(=O)N1c1ccc(Cl)cc1 (stereo not given)	-4%	3.2µM*	>57	4%	14%	-28%	/	/	/	parental cAMP=-9
COc1ccc2[nH]cc(CCNc3ccnc(-c4ccc5c(c4)OCO5)n3)c2c1	0%[2.29 µM]	?	/	?	?	32µM*	/	/	/
O=c1c2ccccc2oc2cc(O)c([C@@H]3COC[C@@H](CO)[C@@H](O)[C@@H](O)[C@H]3O)c(O)c12	1%[11.4 µM]	10%	/	-5%	?	/	/	/	/
CCOCCCn1c(=N)c(C(=O)NCc2ccc3c(c2)OCO3)cc2c(=O)n3cccc(C)c3nc21	2%	/	/	/	0.63µM*	-13%	9.5µM*	2.2µM*	3µM*
Nc1ccc(O)c(-c2nc3ccccc3s2)c1	?	-27%	/	-4%	3.2µM*	-29%	?	?	9.2µM*
CCOc1cc(C(=O)N(C)c2ccccc2)cc(OCC)c1OCC	0%	25µM*	/	15%	8%	-10%	/	/	/	parental cAMP=9
C=CCn1c(NCc2ccc3c(c2)OCO3)nc2ccccc21	-19%	2%	/	16%	-14%	-17%	/	/	/	parental cAMP=13[25.6 µM]
Clc1ccc(-c2noc(CN3CCCCC3)n2)cc1	0%[11.4 µM]	-2%[11.4 µM]	/	0%[11.4 µM]	-6%[11.4 µM]	?	/	/	/
COC(=O)c1ccc(C(NC(=O)OCc2ccccc2)/C(=C/[C@@H](C)C(=O)NCc2ccc(S(C)(=O)=O)cc2)c2cccnc2)cc1 (stereo not given in full)	/	3%	/	7%	2%	-12%	/	/	/
Cc1ccccc1-c1nc(CN2CCC(C(=O)N3CCN(c4ccccn4)CC3)CC2)c(C)o1	2%	11%	/	24%	83%	-12%	/	/	/	parental cAMP=17[25.6 µM]
CCCNC(=O)C1=C(C)C(=O)OC12CCC(C)CC2 (stereo not given)	-1%	6%	/	19%	-19%	-15%	/	/	/
